Assay [1] in a line: qHTS assay to identify small molecule antagonists of the thyroid receptor (TR) signaling pathway - cell viability counter screen (AID 743064). Note: nearly all actives have a fitted effect of over 50% in size. Note: potency is the fitted concentration of half-maximal effect. In a few lines: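 GH3.TRE-Luc rat pituitary cells carrying a TRE-luciferase reporter were treated with compound plus 1 nM T3 (final) for 23.5 h at 37 °C. Viability was then read in the same wells by CellTiter-Fluor fluorescence after a further 30 min.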
In general terms: qHTS replaces the single test concentration by a dilution series.

A short description of assay [2]: qHTS assay to identify small molecule antagonists of the thyroid receptor (TR) signaling pathway (AID 743065). Note: nearly all actives have a fitted effect of over 55% in size. Note: potency is the fitted concentration of half-maximal effect. In a few lines: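 Antagonism measured as loss of luciferase signal in GH3 cells stably carrying a TRE-luciferase reporter, co-treated with compound and T3 (1 nM final) for 23.5 h at 37 C. Viability was read in the same well by CellTiter-Fluor.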
The test system of assay [3] is thyroid hormone receptor (rat, GH3 cells). The experiment in a line: qHTS assay to identify small molecule agonists of the thyroid receptor (TR) signaling pathway (AID 743066; calls by dose curve; note: potency is the fitted concentration of half-maximal effect).
A short description of assay [4]: qHTS assay to identify small molecule antagonists of the estrogen receptor alpha (ER-alpha) signaling pathway - cell viability counter screen (AID 743074; calls by dose curve;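 note: HEK293 cells carrying ER-alpha-UAS-bla reporter stimulated with 17beta-estradiol; nearly all actives have a fitted effect of over 45% in size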).
For assay [5], the target named is Estrogen receptor (Homo sapiens) (UniProt P03372). The experiment in a line: qHTS assay to identify small molecule agonists of the estrogen receptor alpha (ER-alpha) signaling pathway (AID 743075; calls by dose curve;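 note: HEK293 GripTite cells with ER-alpha and UAS-driven beta-lactamase reporter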).
Assay [6] has the same target. The experiment in a line: qHTS assay to identify small molecule agonists of the estrogen receptor alpha (ER-alpha) signaling pathway using the BG1 cell line (AID 743079). Note: nearly all actives have a fitted effect of over 20% in size. Note: potency is the fitted concentration of half-maximal effect. The following applies: BG1Luc4E2 cells, ERE-luciferase agonist, 22 h; activation: at 70.3 µM (top of the series) unless noted.
Assay [7] can be described thus: qHTS assay to identify small molecule antagonists of the estrogen receptor alpha (ER-alpha) signaling pathway using the BG1 cell line (AID 743080; calls by dose curve;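 note: BG1 cells stimulated with 17beta-estradiol alongside compound; nearly all actives have a fitted effect of over 25% in size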). In a few lines: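 Quantitative HTS on the Tox21 10K library: BG1 cells with endogenous ER-alpha and ERE-luciferase reporter, 17beta-estradiol stimulation, 21.5 h compound exposure, luminescence endpoint with parallel fluorescence cytotoxicity counter-read.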

Assay [8] in a line: qHTS assay to identify small molecule antagonists of the estrogen receptor alpha (ER-alpha) signaling pathway using the BG1 cell line - cell viability counter screen (AID 743081).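 Note: compound given together with 17beta-estradiol as the ER stimulus; nearly all actives have a fitted effect of over 45% in size.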 Note: potency is the fitted concentration of half-maximal effect.
A further assay concerns the target Aromatase (Homo sapiens) (UniProt P11511). The experiment in a line: qHTS assay to identify aromatase inhibitors (AID 743083). Note: nearly all actives have a fitted effect of over 55% in size. Note: potency is the fitted concentration of half-maximal effect.

Where “and” joins values, the source holds several entries; their conditions need not be identical. Equal values may be shown once. Inconclusive results are not listed. Some structures have more than one record in an assay (separate samples or runs), and their calls can disagree. Calls of active or inactive are those of the source. Unless noted, calls come from the whole dose curve; as a rule, active = well fitted curve in the direction sought with a large enough effect in the repeat runs; inconclusive = weak or mixed curves; inactive = no such curve, though single readings can be large; an effect the other way counts as inactive or inconclusive.

Estrogen receptor (Homo sapiens), sequence (P03372 whole entry, looked up): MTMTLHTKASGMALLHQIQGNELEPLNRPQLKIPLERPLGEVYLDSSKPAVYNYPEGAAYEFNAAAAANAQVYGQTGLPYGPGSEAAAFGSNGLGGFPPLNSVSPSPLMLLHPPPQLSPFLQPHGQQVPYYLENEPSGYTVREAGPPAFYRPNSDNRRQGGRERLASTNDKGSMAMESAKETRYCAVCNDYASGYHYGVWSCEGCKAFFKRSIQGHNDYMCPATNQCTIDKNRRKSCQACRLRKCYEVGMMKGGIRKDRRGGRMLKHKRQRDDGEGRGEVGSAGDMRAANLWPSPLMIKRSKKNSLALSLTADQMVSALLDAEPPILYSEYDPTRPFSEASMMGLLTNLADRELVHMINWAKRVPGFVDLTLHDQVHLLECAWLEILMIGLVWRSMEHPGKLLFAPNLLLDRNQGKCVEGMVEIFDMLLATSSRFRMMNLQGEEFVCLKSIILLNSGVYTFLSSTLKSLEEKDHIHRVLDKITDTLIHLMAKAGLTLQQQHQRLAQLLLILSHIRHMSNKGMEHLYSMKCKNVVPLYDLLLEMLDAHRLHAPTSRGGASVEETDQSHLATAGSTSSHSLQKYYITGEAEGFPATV
Aromatase (Homo sapiens), sequence (P11511 whole entry, looked up): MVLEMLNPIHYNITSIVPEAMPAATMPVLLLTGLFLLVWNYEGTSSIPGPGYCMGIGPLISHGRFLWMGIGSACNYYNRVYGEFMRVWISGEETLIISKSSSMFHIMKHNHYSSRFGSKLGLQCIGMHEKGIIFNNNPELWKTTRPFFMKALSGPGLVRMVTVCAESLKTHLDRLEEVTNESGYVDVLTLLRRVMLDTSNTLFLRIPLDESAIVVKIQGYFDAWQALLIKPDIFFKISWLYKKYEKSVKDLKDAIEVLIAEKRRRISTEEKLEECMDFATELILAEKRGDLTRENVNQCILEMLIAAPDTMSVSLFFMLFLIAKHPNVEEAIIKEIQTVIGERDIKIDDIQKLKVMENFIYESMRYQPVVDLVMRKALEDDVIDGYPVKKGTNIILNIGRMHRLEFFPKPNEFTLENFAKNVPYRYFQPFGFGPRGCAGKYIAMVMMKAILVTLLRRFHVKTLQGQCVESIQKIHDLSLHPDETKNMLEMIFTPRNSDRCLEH

`Cc1ccncc1`: the Potency result in assay [1], in assay [2], in assay [3], in assay [4], in assay [5] and in assay [6] was “inactive” in each case. The Potency entry (in assay [7]; in assay [8]; with Aromatase (Homo sapiens)) was “inactive” throughout.
With `OCCOCCOCCOCCOCCO`, the Potency result (in assay [1]; in assay [2]; in [3]; in [4]; in [8]; with Aromatase (Homo sapiens)) was “inactive” each time.
For the compound `CCCCCCCCO`, the Potency result in [1], in [2], in assay [3], in assay [4], in assay [5] and in [6] was “inactive” each time. For the same compound, the Potency result (in assay [7]; in assay [8]; in the assay with Aromatase (Homo sapiens)) was “inactive” in each case.
Take `Cc1cc(CC(=O)O)n(C)c1C(=O)c1ccc(Cl)cc1`: the Potency result (in [1]; in [2]; in assay [3]; in assay [4]; in [8]; in the assay with Aromatase (Homo sapiens)) was “inactive” in each case.
`CN=C(NC#N)NCCSCc1nc[nH]c1C`: the Potency entry in [1], in assay [2], in assay [3], in assay [4], in assay [5] and in assay [6] was “inactive” each time. For the same compound, the Potency entry (in assay [7]; in assay [8]; with Aromatase (Homo sapiens)) was “inactive” in each case.
Regarding `Cc1cccc(C)c1[N+](=O)[O-]`, the Potency result (in assay [1]; in assay [2]; in [4]; in [8]; in the assay with Aromatase (Homo sapiens)) was “inactive” each time. In assay [3], the Potency entry is “inactive and 61.1 µM (active)”.
`CC(C)(C)NC[C@H](O)COc1nsnc1N1CCOCC1`: the Potency entry in [1], in assay [2], in assay [3], in assay [4] and in [8] was “inactive” throughout.
Turning to `O=C(NCC1CCCCN1)c1cc(OCC(F)(F)F)ccc1OCC(F)(F)F` (stereo not drawn), the Potency was 29.8 µM (active) in assay [1] and 53.5 µM (active) in [2]. The Potency entry in assay [3], in assay [4] and in assay [8] was “inactive” in each case.
For `O=[N+]([O-])c1cc(C(F)(F)F)ccc1Cl`, the Potency entry (in assay [1]; in [2]; in assay [3]; in assay [4]; in assay [8]; with Aromatase (Homo sapiens)) was “inactive” each time.
In the case of `CC/C(C)=N/O`, the Potency entry in [1], in assay [2], in assay [3], in [4] and in assay [8] was “inactive” each time.
Consider `COC(=O)/C=C\C(=O)OC`, for which the Potency entry in [1], in [2], in assay [3], in assay [4] and in [8] was “inactive” each time.
In the case of `O=C(O)Cc1c[nH]c2ccccc12`, the Potency result in [1], in assay [2], in assay [3], in assay [4] and in [8] was “inactive” in each case.
As for `CCn1cc(C(=O)O)c(=O)c2cc3c(cc21)OCO3`, the Potency result (in assay [1]; in [2]; in [3]; in assay [4]; in assay [8]; with Aromatase (Homo sapiens)) was “inactive” in each case.
For `CCN(CC)CCNC(=O)c1ccc(N)cc1`, the Potency entry (in assay [1]; in assay [2]; in [3]; in [4]; in [8]; with Aromatase (Homo sapiens)) was “inactive” in each case.
In the case of `C=C(C)CC(C)(C)C`, the Potency result in assay [1], in [2], in assay [3], in assay [4] and in assay [8] was “inactive” in each case.
`CCOC(=O)c1ccc(O)cc1`: the Potency result in assay [1], in [2], in [3], in assay [4], in assay [5] and in assay [8] was “inactive” in each case. Moreover, the Potency result with Aromatase (Homo sapiens) is “inactive”. For the same compound, the Potency in assay [6] was 23.7 µM (active) and 30.6 µM (active).
Take `CCCCC(CC)COC(=O)c1ccc(C(=O)OCC(CC)CCCC)cc1` (stereo not drawn): the Potency result (in assay [1]; in assay [2]; in [3]; in assay [4]; in [8]; with Aromatase (Homo sapiens)) was “inactive” in each case.
With `NC(=O)c1ncn([C@@H]2O[C@H](CO)[C@@H](O)[C@H]2O)n1`, the Potency was 33.5 µM (active) in assay [1]; 13.3 µM (active) and 28.8 µM (active) in assay [2]. Besides, the Potency result (in assay [3]; in assay [4]; in [8]; in the assay with Aromatase (Homo sapiens)) was “inactive” in each case.
On to `CC/C=C(\C(=O)N[C@@H]1C(=O)N2C(C(=O)OCOC(=O)C(C)(C)C)=C(COC(N)=O)CS[C@H]12)c1csc(N)n1`, for which the Potency result in assay [1], in assay [2], in assay [3], in [4], in assay [5] and in [6] was “inactive” each time. Further, the Potency result (in assay [7]; with Aromatase (Homo sapiens)) was “inactive” in each case.
With `C=C1C[C@]23C[C@@]1(O)CC[C@H]2[C@@]12C=C[C@H](O)[C@@](C)(C(=O)O1)[C@H]2[C@@H]3C(=O)O`, the Potency result (in assay [1]; in [2]; in assay [3]; in assay [4]; in assay [8]; with Aromatase (Homo sapiens)) was “inactive” each time.
In the case of `Cc1ccc(C)c(S(=O)(=O)O)c1`, the Potency entry (in assay [1]; in assay [2]; in assay [3]; in [4]; in [8]; with Aromatase (Homo sapiens)) was “inactive” throughout.
For `O=C(Cl)c1ccc(C(=O)Cl)cc1`, the Potency result in assay [1], in [2], in assay [3], in [4], in [5] and in assay [6] was “inactive” in each case. Further, the Potency result (in assay [7]; in [8]; with Aromatase (Homo sapiens)) was “inactive” throughout.
In the case of `CC[N+](CC)(CC(=O)Nc1c(C)cccc1C)Cc1ccccc1`, the Potency entry (in assay [1]; in [4]; in assay [8]; with Aromatase (Homo sapiens)) was “inactive” throughout.
As for `O=C1O[C@H]([C@H](O)CO)C(O)=C1O`, the Potency entry (in assay [1]; in assay [3]; in assay [4]; in assay [8]; with Aromatase (Homo sapiens)) was “inactive” throughout.
As for `CC(=O)CC(=O)N(C)C`, the Potency entry in assay [2], in assay [3], in assay [4], in [5], in assay [6] and in [7] was “inactive” each time. Also, the Potency entry (in [8]; in the assay with Aromatase (Homo sapiens)) was “inactive” throughout.
`c1cnc2c(c1)ccc1cccnc12`: the Potency in assay [1] is 7.77 µM (active) and 6.86 µM (active) and 15.4 µM (active); in assay [8], 15.5 µM (active); with Aromatase (Homo sapiens), 6.17 µM (active) and 6.86 µM (active) and 9.69 µM (active). Also, the Potency entry in [3] and in assay [4] was “inactive” throughout.
Take `CCCCCC(C)=O`: the Potency result (in assay [1]; in [2]; in assay [3]; in [4]; in [8]; with Aromatase (Homo sapiens)) was “inactive” in each case.
Take `Clc1cccc(Cl)c1NC1=NCCN1`: the Potency result (in assay [1]; in [2]; in assay [3]; in assay [4]; in [8]; with Aromatase (Homo sapiens)) was “inactive” each time.
For the compound `Cc1ncc(CO)c(CO)c1O`, the Potency result (in [1]; in [4]; in assay [8]; in the assay with Aromatase (Homo sapiens)) was “inactive” in each case.
Consider `CC(CN1c2ccccc2Sc2ccccc21)N(C)C` (stereo not drawn), for which the Potency in [1] was 23.7 µM (active) and 5.5 µM (active) and 30.6 µM (active); in [2] it was 26.6 µM (active) and 27.6 µM (active) and 61.1 µM (active); with Aromatase (Homo sapiens), “inactive and 61.8 µM (active)”. The Potency entry in assay [3] and in [8] was “inactive” throughout.
For `Cc1ccc([N+](=O)[O-])cc1N`, the Potency entry in assay [1], in [2], in assay [3], in assay [5], in assay [6] and in assay [7] was “inactive” throughout. In addition, the Potency result (in [8]; in the assay with Aromatase (Homo sapiens)) was “inactive” throughout.

The values are drawn from PubChem BioAssay (Tox21).
